Drawing on PubChem BioAssay (Tox21), this text covers Potency for 32 molecules.

Molecules are shown by their SMILES. Results filed as inconclusive are left out. A call without a number means that no potency is given here. Calls of active or inactive are those of the source. Unless noted, the call rests on the fitted dose curve; in most records, active means well fitted activation curve with a large enough effect in the repeat runs; inconclusive means weak or mixed curves; inactive means no such curve, though single readings can be large or run the other way.

Test system in one test: not listed separately
The experiment in a line: qHTS assay to identify small molecule agonists of the estrogen related receptor (ERR) signaling pathway (AID 1224820). The note with it: ERR reporter cell line, luciferase agonist mode; series mostly up to 46.1 µM. In outline:
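ERR reporter cell line (from NTP), 2,000 cells/well, incubated 6 h before compound addition, then 18 h at 37 C. Luminescence measured 30 min after One-Glo reagent at room temperature.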
Background: In qHTS, concentration-response curves come from the screen itself.
Consider `Clc1ccc2c(c1)N=C(N1CCNCC1)c1ccccc1N2`, for which the Potency result was “inactive”.
For the molecule `O=[N+]([O-])c1ccc2c(c1)S(=O)(=O)C=C2`, the Potency entry was “inactive”.
For the molecule `CN1CCN(CCCN2c3ccccc3Sc3ccc(C(F)(F)F)cc32)CC1`, the Potency result is “inactive”.
On the same count and under the same terms, under `COC(=O)C1=C(C)NC(C)=C(C(=O)OC)C1c1cccc(NC(=O)NCCCN2CCC(c3cccc(OC)c3)CC2)c1` stands “inactive”; under `O=[N+]([O-])c1ccc(CNc2nc(NCc3cccc(C(F)(F)F)c3)nc3nc[nH]c23)cc1`, “inactive”; under `O=c1ccc2c(OCCCCc3ccccc3)c3ccoc3cc2o1`, “inactive”.
Still for that read-out and setting: under `O=C1Nc2ccc(I)cc2/C1=C/c1cc(Br)c(O)c(Br)c1` stands “inactive”; under `CCCCN(CC)c1nc(C)nc2c1c(C)cn2-c1c(C)cc(C)cc1C`, “inactive”; under `O=C1NC(=O)c2c1c(-c1ccccc1)cc1[nH]c3ccc(O)cc3c21`, “inactive”.
`CCN(CC)CC#CCOC(=O)C(O)(c1ccccc1)C1CCCCC1` (stereo unspecified): the Potency entry is “inactive”.
Take `NS(=O)(=O)C#Cc1ccccc1`: the Potency entry was “inactive”.
On to `CN1CCCC1CCOC(C)(c1ccccc1)c1ccc(Cl)cc1` (stereo unspecified), for which the Potency result is “inactive”.
The same measure, in the same setting: under `COc1cc2nc(N3CCCN(C)CC3)nc(NC3CCN(Cc4ccccc4)CC3)c2cc1OC` stands “inactive”.
On the same count and under the same terms, the same measure for `COc1ccccc1N1CCN(CCCCNC(=O)c2ccc3ccccc3c2)CC1`: “inactive”; for `NC(=NCc1ccccc1)NC(=O)c1nc(Cl)c(N)nc1N`: “inactive”.
Regarding `Oc1cc2c(cc1O)CN(C(=S)NCCc1ccc(Cl)cc1)CCC2`, the Potency result is “inactive”.
With `Oc1ccc(/C=C/c2ccc(/C=C/c3ccc(O)cc3)c(Br)c2)cc1`, the Potency result is “inactive”.
As to `COC(=O)C1=C(C)NC(C)=C([N+](=O)[O-])C1c1ccccc1C(F)(F)F` (stereo unspecified), the Potency entry was “inactive”.
In the case of `Nc1c(S(=O)(=O)O)cc(Nc2ccc(Nc3nc(Cl)nc(Nc4ccc(S(=O)(=O)O)cc4)n3)c(S(=O)(=O)O)c2)c2c1C(=O)c1ccccc1C2=O`, the Potency result is “inactive”.
In the case of `c1ccc2c(c1)CCC[C@H]2Nc1nc2ccccc2[nH]1`, the Potency result is “inactive”.
As for `CC(C)N(CCC(=O)c1ccc2ccccc2c1)Cc1ccccc1`, the Potency entry was “inactive”.
In the case of `CCOC(=O)N1CCN(/[N+]([O-])=N/Oc2ccc([N+](=O)[O-])cc2[N+](=O)[O-])CC1`, the Potency result was “inactive”.
`COc1cccc2c1[C@@H]1CN(CCCCn3c(=O)[nH]c4c(sc5ncc(-c6ccccc6)nc54)c3=O)C[C@@H]1CO2`: the Potency entry was “inactive”.
The same measure, in the same setting: under `CN(C)S(=O)(=O)c1ccc2c(c1)/C(=C/c1cc3c([nH]1)CCCC3)C(=O)N2` stands “inactive”; under `C[C@H](Cc1ccc(O)c(O)c1)[C@@H](C)Cc1ccc(O)c(O)c1`, “inactive”; under `N#C/C(=C\c1ccc(-c2cc(Cl)ccc2Cl)o1)C(=O)Nc1cccc2ncccc12`, “inactive”.
Still for that read-out and setting: the same measure for `C=CCN1CCc2c(cc(O)c(O)c2Cl)C(c2ccccc2)C1` (stereo unspecified): “inactive”; for `COc1ccc(/C=C/c2nc(NCCCN(C)C)c3ccccc3n2)cc1`: “inactive”; for `Nc1nc(N)c(N=O)c(OCC2CCCCC2)n1`: “inactive”.
The same measure, in the same setting: the same measure for `CCCCCCCCCCC(C)(C)C(=O)Nc1c(OC)cc(OC)cc1OC`: “inactive”; for `C=CCN1CCc2c(cc(O)c(O)c2Br)[C@@H](c2ccccc2)C1`: “inactive”.

Another test concerns estrogen-related receptor alpha (ERRalpha) with PGC-1alpha coactivator, human. The experiment in a line: qHTS assay to identify small molecule antagonists of the estrogen related receptor signaling pathway with the pleiotropic PPARgamma coactivator (PGC) (AID 1224821; calls by dose curve; further: nearly all actives have a fitted effect of over 50% in size; further: potency means the concentration at half of the fitted maximal effect). The settings on record: ERR/PGC reporter cell line, luciferase, antagonist mode; series mostly up to 46.1 µM. A digest of the protocol: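 PGC/ERR reporter cell line, plated 6 h before compound addition, then exposed 18 h at 37 °C. Luciferase activity read by luminescence 30 min after One-Glo addition; decrease indicates antagonism.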
Consider `Clc1ccc2c(c1)N=C(N1CCNCC1)c1ccccc1N2`, for which the Potency result is “inactive”.
Same read-out and setting: the same measure for `CN1CCN(CCCN2c3ccccc3Sc3ccc(C(F)(F)F)cc32)CC1`: “inactive”; for `COC(=O)C1=C(C)NC(C)=C(C(=O)OC)C1c1cccc(NC(=O)NCCCN2CCC(c3cccc(OC)c3)CC2)c1`: 31 µM (active).
The same measure, in the same setting: under `O=c1ccc2c(OCCCCc3ccccc3)c3ccoc3cc2o1` stands “inactive”; under `O=C1Nc2ccc(I)cc2/C1=C/c1cc(Br)c(O)c(Br)c1`, “inactive”; under `CCCCN(CC)c1nc(C)nc2c1c(C)cn2-c1c(C)cc(C)cc1C`, 12.8 µM (active).
Regarding `O=C1NC(=O)c2c1c(-c1ccccc1)cc1[nH]c3ccc(O)cc3c21`, the Potency result was “inactive”.
Regarding `CN1CCCC1CCOC(C)(c1ccccc1)c1ccc(Cl)cc1` (stereo unspecified), the Potency result was “inactive”.
`NC(=NCc1ccccc1)NC(=O)c1nc(Cl)c(N)nc1N`: the Potency result is “inactive”.
Consider `Oc1cc2c(cc1O)CN(C(=S)NCCc1ccc(Cl)cc1)CCC2`, for which the Potency result is “inactive”.
On the same count and under the same terms, under `Oc1ccc(/C=C/c2ccc(/C=C/c3ccc(O)cc3)c(Br)c2)cc1` stands “inactive”.
Same read-out and setting: the same measure for `Nc1c(S(=O)(=O)O)cc(Nc2ccc(Nc3nc(Cl)nc(Nc4ccc(S(=O)(=O)O)cc4)n3)c(S(=O)(=O)O)c2)c2c1C(=O)c1ccccc1C2=O`: 18.8 µM (active).
Regarding `c1ccc2c(c1)CCC[C@H]2Nc1nc2ccccc2[nH]1`, the Potency entry is “inactive”.
For `CC(C)N(CCC(=O)c1ccc2ccccc2c1)Cc1ccccc1`, the Potency was 19.9 µM (active).
Regarding `COc1cccc2c1[C@@H]1CN(CCCCn3c(=O)[nH]c4c(sc5ncc(-c6ccccc6)nc54)c3=O)C[C@@H]1CO2`, the Potency result was “inactive”.
The same measure, in the same setting: under `Cc1cccc(C2CN(C)CCc3c2cc(O)c(O)c3Cl)c1` (stereo unspecified) stands “inactive”.
The same measure, in the same setting: under `CN(C)S(=O)(=O)c1ccc2c(c1)/C(=C/c1cc3c([nH]1)CCCC3)C(=O)N2` stands “inactive”.
The same measure, in the same setting: the same measure for `N#C/C(=C\c1ccc(-c2cc(Cl)ccc2Cl)o1)C(=O)Nc1cccc2ncccc12`: “inactive”.
On to `C=CCN1CCc2c(cc(O)c(O)c2Cl)C(c2ccccc2)C1` (stereo unspecified), for which the Potency entry is “inactive”.
As for `Nc1nc(N)c(N=O)c(OCC2CCCCC2)n1`, the Potency result is “inactive”.
